The subject of assay [1] is Human papillomavirus type 1a protein E7 (residues 44-93). Put plainly: HPV1a E7 fragment binders on microarrays, primary screen, biochemical, small-molecule microarray, residues 44-93, 635 nm fluorescence (AID 1108).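 Further: E7 fragment applied at 1 µg/mL in TBST for 1 h at 4 C; score combines spot fluorescence with its signal to noise ratio.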 Conditions: small-molecule microarray binding, fluorescence 635 nm; higher = more signal.
Assay [2] is described as follows: modulators of HCV replicon luciferase signal, primary screen, HCV replication inhibitor project, Huh7 cells, luciferase reporter (AID 1109).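 Further: huh7 hepatoma cells harbouring a luciferase neomycin HCV replicon reporter; luciferase luminescence as measure of HCV replicon replication; test concentration not given here.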 To be noted: 48 h, higher = more signal. Background: A replicon is a self-replicating genome or part of one, used to study replication in cells.
Assay [3] deals with Left-right determination factor 2 (Homo sapiens) (UniProt O00292). In words: LEFTY2 binders on small-molecule microarrays, primary screen, biochemical, small-molecule microarray, 635 nm fluorescence scan (AID 1110). Conditions: LEFTY2 binding, higher = more signal.
Sequence of Left-right determination factor 2 (Homo sapiens) (O00292 whole entry, looked up): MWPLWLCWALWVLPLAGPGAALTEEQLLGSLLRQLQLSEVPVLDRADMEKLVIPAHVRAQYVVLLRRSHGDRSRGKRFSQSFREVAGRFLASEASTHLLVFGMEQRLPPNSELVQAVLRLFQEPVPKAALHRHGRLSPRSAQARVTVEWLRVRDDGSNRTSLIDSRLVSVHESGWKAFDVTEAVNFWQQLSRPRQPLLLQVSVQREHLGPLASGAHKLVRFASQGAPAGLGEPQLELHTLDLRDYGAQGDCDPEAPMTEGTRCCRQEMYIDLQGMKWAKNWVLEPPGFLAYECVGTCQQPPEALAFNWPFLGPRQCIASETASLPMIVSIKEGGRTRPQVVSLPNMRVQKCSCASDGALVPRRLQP
The target of assay [4] is Calmodulin-1 (Homo sapiens) (UniProt P0DP23). In words: CALM1 binders on microarrays, EGTA buffer, profiling panel, biochemical, small-molecule microarray, Cy5-labelled CALM1 (AID 1111).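 Further: labelled calmodulin applied in Tris saline Tween buffer holding calcium plus EGTA and DTT.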 To be noted: Cy5-CALM1 binding fluorescence, higher = more signal.
The target is the same in assay [5]. In words: calcium-bound CALM1 binders on microarrays, profiling panel, artefact control for SMM control-protein annotation, biochemical, small-molecule microarray, Cy5-labelled CALM1, plus calcium (AID 1112).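 Further: score merges spot fluorescence with signal to noise from triplicate slides.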 To be noted: Cy5-CALM1 binding fluorescence, higher = more signal.
Assay [6] in a line: small-molecule microarray binders of probe aWnt5a, primary screen, biochemical, biotinylated probe, 635/667 nm fluorescence (AID 1113).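 Further: score merges 667 nm fluorescence intensity with signal-to-noise per printed feature.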 To be noted: higher = more signal.
Assay [7] can be described thus: small-molecule microarray binders of probe aShh, primary screen, biochemical, biotinylated probe, 635/667 nm fluorescence (AID 1114).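 Further: probe is biotin-labelled aShh protein from a stem cell growth factor screen; measures binding of labelled protein to compounds printed on the slide; score merges feature fluorescence at 667 nm with signal-to-noise.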 Conditions: higher = more signal.
Assay [8] in a line: small-molecule microarray binders of probe aNog, primary screen, biochemical, biotinylated probe, 635/667 nm fluorescence (AID 1115).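 Further: probe is biotinylated aNog protein used at 0.15 µg/mL for 1 h at 4 C; z-score combines 667 nm fluorescence of each spot with its signal to noise.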 Conditions: higher = more signal.
For assay [9], the target named is Torsin-1A-interacting protein 1 (Homo sapiens) (UniProt Q5JTV8). In words: LAP1 binders from COS7 cell lysate, primary screen, small-molecule microarray, 635/667 nm fluorescence (AID 1116). Conditions: COS7-hLAP1 lysate binding, 635 nm fluorescence, higher = more signal.
Sequence of Torsin-1A-interacting protein 1 (Homo sapiens) (Q5JTV8 whole entry, looked up): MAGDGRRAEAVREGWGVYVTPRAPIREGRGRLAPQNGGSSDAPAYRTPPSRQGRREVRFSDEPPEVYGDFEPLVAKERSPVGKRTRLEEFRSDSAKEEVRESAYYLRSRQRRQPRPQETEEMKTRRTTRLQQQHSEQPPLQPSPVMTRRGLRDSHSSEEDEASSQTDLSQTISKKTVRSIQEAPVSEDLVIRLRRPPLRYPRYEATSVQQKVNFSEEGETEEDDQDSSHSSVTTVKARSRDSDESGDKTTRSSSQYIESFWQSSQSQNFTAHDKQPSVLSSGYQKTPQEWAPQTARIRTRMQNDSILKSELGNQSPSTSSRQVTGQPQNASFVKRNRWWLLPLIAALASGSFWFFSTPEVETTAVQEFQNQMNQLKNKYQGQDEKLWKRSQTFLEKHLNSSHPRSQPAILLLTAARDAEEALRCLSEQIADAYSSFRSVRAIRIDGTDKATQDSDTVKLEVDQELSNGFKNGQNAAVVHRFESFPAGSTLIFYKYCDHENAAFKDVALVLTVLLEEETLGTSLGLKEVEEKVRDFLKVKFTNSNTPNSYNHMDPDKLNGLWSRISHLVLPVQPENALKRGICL
Assay [10] deals with Alpha-bungarotoxin (Bungarus multicinctus) (UniProt P60615). In words: alpha-bungarotoxin binders on microarray, profiling panel, artefact control for SMM control protein annotation, biochemical, small-molecule microarray, Alexa647 label, 635/667 nm fluorescence (AID 1117). To be noted: alpha-BTX-A647 binding fluorescence, higher = more signal.
Sequence of Alpha-bungarotoxin (Bungarus multicinctus) (P60615 whole entry, looked up): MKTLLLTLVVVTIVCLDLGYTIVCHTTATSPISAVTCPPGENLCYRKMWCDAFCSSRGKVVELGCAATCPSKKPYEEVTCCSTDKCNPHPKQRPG
Assay [11] deals with Albumin (Bos taurus) (UniProt P02769). Put plainly: bovine serum albumin binders on microarray, profiling panel, artefact control for SMM control protein annotation, biochemical, small-molecule microarray, Alexa647 label, 635/667 nm fluorescence (AID 1118).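 Further: score merges 667 nm emission intensity and signal-to-noise per printed compound spot.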 Conditions: BSA-A647 binding, fluorescence 635 nm, higher = more signal.
Sequence of Albumin (Bos taurus) (P02769 whole entry, looked up): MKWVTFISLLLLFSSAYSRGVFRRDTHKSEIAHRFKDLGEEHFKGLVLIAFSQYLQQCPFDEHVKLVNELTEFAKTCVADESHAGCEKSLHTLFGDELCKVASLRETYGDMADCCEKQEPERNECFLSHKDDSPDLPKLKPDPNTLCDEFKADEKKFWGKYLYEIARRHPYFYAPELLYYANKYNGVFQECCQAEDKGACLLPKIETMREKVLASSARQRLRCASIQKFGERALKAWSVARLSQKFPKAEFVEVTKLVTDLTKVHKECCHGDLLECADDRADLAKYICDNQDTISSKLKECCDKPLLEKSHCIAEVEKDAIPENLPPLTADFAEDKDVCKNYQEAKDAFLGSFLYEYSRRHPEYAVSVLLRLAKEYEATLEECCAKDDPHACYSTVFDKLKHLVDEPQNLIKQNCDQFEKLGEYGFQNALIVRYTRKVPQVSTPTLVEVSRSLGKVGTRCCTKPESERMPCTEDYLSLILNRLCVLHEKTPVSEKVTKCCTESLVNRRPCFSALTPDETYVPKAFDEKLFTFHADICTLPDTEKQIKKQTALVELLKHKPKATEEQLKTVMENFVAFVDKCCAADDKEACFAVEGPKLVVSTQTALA
Assay [12] can be described thus: small-molecule microarray binders of probe aXIP, primary screen, biochemical, NeuroSMM set, 635/667 nm fluorescence (AID 1119).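 Further: probe is the protein aXip251-270 applied at 1 µg/mL to compound-printed slides; binding of probe to printed compounds measured as 667 nm fluorescence plus signal to noise.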 To be noted: higher = more signal, called active from +8 up or from −8 down.
A short description of assay [13]: small-molecule binders of probe aNOTCH3, primary screen, biochemical, small-molecule microarray, 635/667 nm fluorescence (AID 1120).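 Further: probe is a biotin-tagged antibody raised against NOTCH3 rather than NOTCH3 protein; score merges spot fluorescence near 667 nm with spot signal to noise.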 To be noted: higher = more signal.
A short description of assay [14]: small-molecule binders of probe aNOTCH2, primary screen, biochemical, small-molecule microarray, 635/667 nm fluorescence (AID 1121).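 Further: score merges feature fluorescence read at 667 nm with its signal to noise.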 Conditions: higher = more signal.
In assay [15] the target is Carbonic anhydrase 2 (Homo sapiens) (UniProt P00918). In words: CAII small-molecule binders, profiling panel, biochemical, small-molecule microarray, Alexa647-labelled CAII (AID 1122). Conditions: CAII-A647 binding fluorescence, higher = more signal.
The nature of assay [16]: COS7 lysate on small-molecule microarray, probe aHis, 635 nm (AID 1123).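 Further: z-score combines 667nm fluorescence intensity with signal-to-noise per printed compound spot.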 Conditions: COS7 cell lysate, fluorescence, higher = more signal.
Assay [17] can be described thus: compound binding in COS7 lysate, probe aLAP1, primary screen, cell lysate, small-molecule microarray (AID 1124).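 Further: lysate comes from COS7 cells expressing LAP1 and is applied at 0.3 µg/mL; score merges spot fluorescence near 667 nm with signal-to-noise over triplicate slides.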 Conditions: probe aLAP1, fluorescence, higher = more signal.
Assay [18] concerns Sam68 (KHDRBS1). Put plainly: Sam68 small-molecule binders, primary screen, biochemical, small-molecule microarray, 635 nm fluorescence (AID 1125).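 Further: score merges 667 nm channel intensity with signal to noise over triplicate slides.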 To be noted: small-molecule microarray binding, higher = more signal.
In assay [19] the test system is Chordin-like protein 2 (CHRDL2). In words: CHRDL2 small-molecule binders, primary screen, biochemical, small-molecule microarray, 635 nm fluorescence (AID 1126).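 Further: printed compound slides probed with Chrdl2 protein at 4 µg/mL for 1 h at 4 C; score merges 667 nm emission intensity with signal to noise over three replicate slides.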 Conditions: small-molecule microarray binding, fluorescence 635 nm; higher = more signal.
Assay [20] concerns the target Concanavalin-A (Canavalia ensiformis) (UniProt P02866). In words: ConA small-molecule binders, primary screen, artefact control for SMM control protein annotation, biochemical, small-molecule microarray, Alexa647 label, 635 nm (AID 1127).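 Further: z combines 667 nm emission intensity with signal-to-noise across three replicate slides.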 Conditions: ConA-A647 binding fluorescence, higher = more signal.

Activity calls are given as the source filed them.

Sequence of Concanavalin-A (Canavalia ensiformis) (P02866 whole entry, looked up): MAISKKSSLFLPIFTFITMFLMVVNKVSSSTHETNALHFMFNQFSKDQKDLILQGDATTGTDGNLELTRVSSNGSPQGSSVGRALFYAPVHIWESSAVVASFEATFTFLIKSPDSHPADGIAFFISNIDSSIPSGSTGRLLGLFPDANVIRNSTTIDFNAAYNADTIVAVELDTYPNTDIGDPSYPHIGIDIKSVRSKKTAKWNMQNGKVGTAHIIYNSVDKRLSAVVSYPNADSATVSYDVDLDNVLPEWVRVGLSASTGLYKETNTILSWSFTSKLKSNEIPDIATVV

On to `COc1cc(C(O)C2C=CC3C(=O)NC(=O)C3N2Nc2ccc(Cl)cc2Cl)cc(OC)c1OC` (stereo not given), for which the composite z-score in assay [1] is 1.44; in assay [3] it was -0.118; in assay [4], 2.03; in assay [5], 0.866; in [6], 0.0809; in [7] it was -0.0243. Also, the composite z-score in assay [8] stood at 1.22; in [9], 1.22; in [10], 0.877; in assay [11], 0.254; in [13] it was 0.454; in assay [14], 0.0956. Moreover, the composite z-score in assay [15] is 0.752; in assay [16] it was 2.99; in [17], 0.115; in assay [18] it was 0.79; in assay [19] it was -0.0696; in [20] it was 1.05. In [2], this compound came in with a z-score of 0.221. The composite Z-score in assay [12] was -0.762 (inactive).
Regarding `Cc1ccc(S[C@]2(C(=O)NCc3ccccc3)CC(=O)N(C3Cc4ccccc4C3)[C@@H]2c2ccc(CO)cc2I)cc1`, the composite z-score in assay [1] is 0.241; in assay [3] it was -1.53; in [4] it was -0.733; in [5], -0.0933; in assay [6] it was -0.0896; in assay [7], -0.364. Moreover, the composite z-score in assay [8] was -0.0496; in assay [9], -0.129; in assay [10] it was 1.3; in assay [11], 0.254; in [13], -0.187; in [14] it was -0.0716. The composite z-score in [15] is 0.341; in assay [16], 0.401; in [17], 0.458; in [18], 0.269; in assay [19], -0.224; in [20] it was -0.462. The compound further yielded a z-score in assay [2] of -1.63. In addition, the composite Z-score in assay [12] is 3.63 (inactive).
Turning to `O=C(NCc1ccccc1)[C@]1(Cc2ccccc2)N=C(c2ccc(OCCCO)cc2)O[C@@H]1c1ccccc1`, the composite z-score in assay [1] was 1.4; in assay [3], -0.126; in [4] it was 2.01; in assay [5], 1.1; in [6] it was -0.13; in [7], -0.305. The composite z-score in assay [8] is 0.044; in assay [9] it was 0.652; in [10] it was 0.351; in assay [11], 0.895; in assay [13] it was 0.062; in assay [14] it was -0.0519. Moreover, the composite z-score is 0.604 in assay [15]; 1.32 in assay [16]; 0.225 in [17]; 0.938 in assay [18]; -0.243 in assay [19]; 0.418 in assay [20]. This compound also registered a z-score in assay [2] of -2.58. In addition, the composite Z-score in [12] is 0.638 (inactive).
As for `C=CCC(OC(C)=O)[C@@H]1[C@@H](N(Cc2cc3ccccc3o2)C(=O)Cc2ccc(OC)cc2)c2cc(OCCCO)ccc2N1C(=O)c1ccc(-c2ccccc2)cc1` (stereo not given in full), the composite z-score is 0.0962 in [1]; -0.214 in assay [3]; -0.365 in [4]; 0.468 in assay [5]; -0.0767 in assay [6]; -0.147 in [7]. In addition, the composite z-score in assay [8] was -0.23; in [9] it was -0.113; in assay [10], 0.0856; in [11], 0.0023; in assay [13], 0.111; in assay [14], 0.0098. Moreover, the composite z-score in [15] was -0.137; in [16] it was -0.338; in assay [17], -0.0843; in assay [18], -0.494; in [19], 0.224; in assay [20], -1.15. The compound also had a z-score in assay [2] of -0.71. The composite Z-score in [12] was -0.287 (inactive).
As for `COC(=O)C(CC#Cc1ccc2c(c1)[C@]1(C(=O)N2)[C@H](C(=O)N2CCc3cc(OC)c(OC)cc3C2)[C@H]2C(=O)O[C@H](c3ccccc3)[C@H](c3ccccc3)N2[C@@H]1c1ccc(OCCO)cc1)C(=O)OC`, the composite z-score in [1] is 1.41; in [3], 0.633; in assay [4], 1.07; in assay [5] it was 0.16; in assay [6], -0.0236; in assay [7] it was -0.159. Besides, the composite z-score in [8] is -0.198; in assay [9], 0.254; in assay [10], 1.08; in assay [11], 0.438; in assay [13], 0.239; in [14] it was -0.0664. Also, the composite z-score in assay [15] turned out to be 0.413; in assay [16] it was 2.17; in [17] it was 0.969; in [18] it was 1.31; in assay [19], 0.506; in assay [20], 0.942. In assay [2], this compound gave a z-score of -1.21. In addition, in [12], the composite Z-score was -0.715 (inactive).

Values taken from PubChem BioAssay.
